The values that follow come from the OligoGym collection.
Also: reference of the scale not given here.

In the first assay the target is PCDHA4. The assay is described as follows: pooled miR-30 sensor sort-seq; sequence = guide strand. As to conditions: shRNA.
Consider TCTACTTCCACAATAACTCTAC, for which the sensor-assay potency score (higher = more potent) was determined as 0.0889.
The same measure, in the same setting: the value for TATCGTTGTTGTCTTCTACTTC was 0.366; that for TTTTCTAGTAATCTCACCTTAT was -0.448; that for TTCTACTTCCACAATAACTCTA was 0.0225.

A further assay addresses PCDHGA11. Described as above. Conditions: shRNA.
TTGTCCACCGCAACCACCTTGG came in with a sensor-assay potency score (higher = more potent) of -0.673.
Same read-out and setting: the value for TCTTGTTGCCATTGCCACCTGC was -0.107.
On the same count and under the same terms, with TTGAATTTCCATCTCATAGAAT the figure was -0.931; with TAAAACAGGAGACTTGACCATT, -0.606; with TCAATTTGTAATAATTTCCATA, -0.421.
Still for that read-out and setting: with TATATTGTAGCTCTGGACCAAC the figure was -0.9; with TTTTCTGGAACACTCACGCGAT, -0.577; with TTCTCCAGAATCTTGATCTTGC, 0.227.
Sequence ACAGTGATCAACATCGTCGTGG registered a sensor-assay potency score (higher = more potent) of -0.0572.
Still for that read-out and setting: with TATCTCCACTTCGTCCTCCTGG the figure was -0.661.
On to TTTGTCCACCGCAACCACCTTG, for which the sensor-assay potency score (higher = more potent) is -1.17.
Still for that read-out and setting: the value for TTTAGAAGAGCAATCACTGTAC was 0.556; that for TAGCTCTGGACCAACTCCCTGT was 0.0165.

A further assay has as its target PCP2. The assay is described as above. Conditions: shRNA.
ACACGTTGGTCATCCATGCGGC came in with a sensor-assay potency score (higher = more potent) of -0.873.
Still for that read-out and setting: with TGAACAGCGCTGTCCCTCCATC the figure was -1.32; with TGAAGAAGCCCTCCTGGTCTGG, -1.06.
The same measure, in the same setting: with TCGTTTCTGTGCTCCGTCCTTG the figure was -0.435.
On to TTGCAGTGAACAGCGCTGTCCC, for which the sensor-assay potency score (higher = more potent) is -0.308.
Sequence TTGGTGGTCTGGCCCGGCCCGG showed a sensor-assay potency score (higher = more potent) of -1.82.
Still for that read-out and setting: with TGTCACACGTTGGTCATCCATG the figure was -1.21; with ATGAGGCTGTCCATCTCGGGGG, -1.33.
On the same count and under the same terms, the value for TTTCTGTGCTCCGTCCTTGGAC was -1.03.
On the same count and under the same terms, with TTCTGTGCTCCGTCCTTGGACC the figure was -1.15; with TCCATGAGGCTGTCCATCTCGG, -1.39; with TGACTGTCACACGTTGGTCATC, -1.61.

A further assay deals with PCSK5. Described as above. As to conditions: shRNA.
In the case of TTTGACACATTCCTAAGTCTAA, the sensor-assay potency score (higher = more potent) was -0.793.
On the same count and under the same terms, with TTGTACAGTTCTTGAATCCTGG the figure was -0.113; with TTTGCTTCAACCATGTCCGTGA, 0.588; with TTTTGCAGGATTTGTATCCATT, -1.05.
Still for that read-out and setting: the value for TTGATGAATCCGTACTTGCTGG was -0.268; that for ATAGCTGATACTACAGCTCTGC was -0.314.
As for TTCCATTGAAATGAAACTGTGG, the sensor-assay potency score (higher = more potent) is -0.149.
Same read-out and setting: with TAGTGCAAACAGTCATTGCAGT the figure was -0.552; with TTGTCTTGATTTGTCGGTCTGT, 0.944; with TTGATTTGTCGGTCTGTGCTCT, 0.6.
The same measure, in the same setting: with TTGAAAGCAATTCCGACTGTGC the figure was -0.25.
